Target: Shiga toxin 2 (Escherichia coli O157:H7) (UniProt P09385+P09386)
Experiment: E. coli 0.157:H7 Shiga Toxin SOP - stx2 screening assay
Format: functional
Design: scale not given: direction of the effect not stated beside the values
Conditions: 30 µM

Structure (SMILES) | Percent Effect [%]
O=C(c1ccc(C2CCCO2)s1)N1Cc2ccccc2C1 (centres undefined) | -61.8
CC(C)C(=O)N1CCN(C(=O)CCc2nnc(-c3ccccc3)o2)CC1 | -3.74
Cc1cccc(C)c1NC(=O)CCNC(=O)c1ccoc1 | 15.3
CC(C)c1nccn1-c1cccc(C2CCN(C)CC2)n1 | -33.7
O=C(c1cnccn1)N1CCc2onc(CN3CCOCC3)c2C1 | -5.1
COCc1noc(C2(c3ccc(OC)cc3)CCOCC2)n1 | 1.38
Cc1cnn(CC2CCCN2C(=O)c2cccc(CC#N)c2)c1 (centres undefined) | 8.24
CC(C)COC(C)C(=O)NCc1ccc(OC(C)C)nc1 (centres undefined) | 9.54
CCn1c(Cn2cncn2)nnc1C1CCN(C(=O)CCSC)CC1 | 8.61
O=C(c1cccnc1-n1cncn1)N1CCc2ccccc2C1 | -9.55
CN(Cc1ccsc1)C(=O)c1cccc(F)c1 | -0.747
CSCCCN1CCn2nc(CNC(C)=O)cc2C1 | -62.7
O=C(c1nn(-c2ccccc2F)cc1O)N1CCCC1 | 16
CC(C)NC(=O)N1CC[C@@H]2CN(Cc3ccccc3)S(=O)(=O)[C@@H]2CC1 | -5.27
CN(Cc1cnccn1)C(=O)c1ccnc(OC2CCC2)c1 | -6.19
CC(NC(=O)NCc1cccc(N2CCCC2=O)c1)c1ccccc1 (centres undefined) | 21.2
CCc1nnc2n1CCN(Cc1ccc3c(c1)OCCO3)C2 | 15.5
Cn1cc(CN2CC[C@@H]3O[C@H](C(=O)N4CCOCC4)C[C@@H]32)cn1 | -23.7
O=C(C1CCC1)N1CCC2(COCc3cnc(N4CCOCC4)nc32)C1 (centres undefined) | -34.1

From ChEMBL document CHEMBL3988442, “University of Dundee, Small-Polar-MMV Screening Library” (2021)
